Columns and labels:
Format in all cases: functional
[1] = biological target: Solute carrier family 2, facilitated glucose transporter member 1 (Homo sapiens) (UniProt P11166); assay: ST_JUDE_LEISH: Cytotoxicity at 2uM final concentration against transgenic Leishmania Mexicana promastigotes LmGLUT1 that are glucose transport deficient and complemented with the human glucose transporter GLUT1. Activity is measured by DNA content using SYBR green in vitro
[2] = biological target: Hexose transporter 1 (Plasmodium falciparum) (UniProt O97467); assay: ST_JUDE_LEISH: Cytotoxicity at 2uM final concentration against transgenic Leishmania Mexicana promastigotes LmPfHT that are glucose transport deficient and complemented with the Plasmodium falciparum hexose transporter. Activity is measured by DNA content using SYBR green in vitro
[3] = biological target: Glucose transporter (Leishmania mexicana) (UniProt O61059); assay: ST_JUDE_LEISH: Cytotoxicity at 2uM final concentration against transgenic Leishmania Mexicana promastigotes LmGT2 that are glucose transport deficient and complemented with the L. Mexicana glucose transporter 2. Activity is measured by DNA content using SYBR green in vitro

Sequence of Solute carrier family 2, facilitated glucose transporter member 1 (Homo sapiens) (P11166 whole entry): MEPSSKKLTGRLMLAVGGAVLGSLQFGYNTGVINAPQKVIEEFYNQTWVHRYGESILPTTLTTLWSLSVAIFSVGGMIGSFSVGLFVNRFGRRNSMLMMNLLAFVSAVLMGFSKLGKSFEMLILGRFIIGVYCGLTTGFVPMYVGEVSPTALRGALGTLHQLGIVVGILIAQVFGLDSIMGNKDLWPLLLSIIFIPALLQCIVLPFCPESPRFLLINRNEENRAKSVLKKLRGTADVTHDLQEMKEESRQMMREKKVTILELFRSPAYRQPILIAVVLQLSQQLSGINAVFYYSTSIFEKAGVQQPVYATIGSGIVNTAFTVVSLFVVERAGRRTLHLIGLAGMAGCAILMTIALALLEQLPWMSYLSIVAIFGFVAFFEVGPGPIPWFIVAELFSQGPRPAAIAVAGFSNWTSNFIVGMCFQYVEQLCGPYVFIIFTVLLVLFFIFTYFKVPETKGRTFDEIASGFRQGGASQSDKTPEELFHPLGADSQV

Compound	inhibition [1] [%]	inhibition [2] [%]	inhibition [3] [%]
FC(F)(F)c1ccc2[nH]c(-c3ccc(-c4ccc(CNCCN5CCNCC5)cc4)cc3)nc2c1	-1.44	0.13	-1.25
COc1ccc(Nc2c3ccc(Cl)cc3nc3ccc(OC)cc23)cc1	2.45	4.25	0.01
CC(CN(C)C)C(=O)Nc1ccc(-c2ccc(-c3nc4cc(F)ccc4[nH]3)cc2)cc1 (stereo not given)	5.33	1.98	2.85
COc1ccc2ncc(F)c(CCN3CCC(NCc4cc(Br)c5c(c4)OCCO5)CC3)c2n1	18.9	31.4	14.3
CCCNCc1ccc(-c2ccc(CN(CCOC)C(=O)/C=C/c3ccccc3C)cc2)nc1	9.67	6.69	6.86
Cc1nc(C)c(-c2ccc(-c3ccc(F)cc3)cc2)c(O)c1Cl	1.77	2.48	0.55
O=C(Nc1ccc(-c2cccc(-c3nc4ccccc4[nH]3)c2)cc1)Nc1ccc(Cl)c(Cl)c1	-0.46	0.83	0.9
O=C(Nc1ccc(Cl)cc1)c1ccc(CN2CCCN(Cc3cccc(F)c3)CC2)cc1	-0.02	5.11	3.31
C#CCN(Cc1ccc2[nH]c(N)nc(=O)c2c1)c1ccc(C(=O)N[C@@H](CCC(=O)O)C(=O)O)cc1	4.21	3.35	3.66
O=C(c1ccc(-c2ccc(-c3nc4cc(C(F)(F)F)ccc4[nH]3)s2)cc1)N1CCCCC1CN1CCC(O)C1 (stereo not given)	7.23	5.1	2.98
CC1CCC(NCc2c(O)ccc3ccccc23)CC1 (stereo not given)	2.01	1.89	2.46
CC1CCCCC1N(C)C1CCN(CCCNC(=O)C=Cc2ccc(Cl)cc2Cl)CC1 (stereo not given)	-1.12	-1.99	1.66
COc1ccc(C(=O)Nc2ccc(-c3nc4cc(C)ccc4[nH]3)cc2)cc1OC	3.99	2.08	3.84
CCCc1cc(NCC)nc(Nc2ccc(F)cc2)n1	15.6	6.64	3.2
Fc1ccc2[nH]c(-c3cccc(-c4cccc(CNCCc5ccncc5)c4)c3)nc2c1	11.1	10.6	12.9
COc1cc2ncnc(Nc3ccc(OCc4ccccc4)c(C(F)(F)F)c3)c2cc1OC	1.67	0.75	0.32
CCC[C@@H]([C@@H](CC(C)C)C(=O)N[C@@H](CCC/N=C(/N)NS(C)(=O)=O)C(=O)Nc1nccs1)N(O)C=O	7.57	9.74	6.5
COc1cc(N(Cc2ccccc2C)S(=O)(=O)Cc2ccccc2[N+](=O)[O-])c(OC)cc1Cl	3.26	2.73	3.39
CCN(C(=O)c1ccc(NC(=O)c2cccs2)cc1)c1nc2c(C)cccc2s1	1.43	4.28	2.9
COc1cccc2c1CCN(CCN1CCC(NC(=O)c3ccc(-c4cccc(Cl)c4Cl)cc3)CC1)C2	6.67	6.1	5.27
c1cncc(CCNCc2ccc(-c3cccc(-c4nc5ccccc5[nH]4)c3)cc2)c1	-0.73	0.67	-0.38
CCCN(CCC)C(=O)c1cc(-c2cccc(C)c2)nc2ccccc12	2.62	0.69	-1.61
COc1cc(F)c2ncc(Cl)c(CCN3CCC(NCc4ccc5c(n4)NC(=O)CS5)CC3)c2c1	8.34	8.44	-2.08
Cc1nc(Nc2cc(Cl)ccc2O)nc(Nc2cc(Cl)ccc2O)c1[N+](=O)[O-]	4.36	3.14	1.45

Compound	inhibition [1] [%]	inhibition [2] [%]	inhibition [3] [%]
O=C(Nc1cccc(-c2ccc(-c3nc4cc(F)ccc4[nH]3)cc2)c1)c1ccncc1	4.46	2.3	2.96
CN1CCC(C(=O)Nc2cccc(-c3ccc(-c4nc5cc(C(F)(F)F)ccc5[nH]4)s3)c2)CC1	9.29	10	6.1
CCNc1cc(C(=O)N[C@@H](Cc2ccccc2)[C@H](O)CNC2CCCCC2)cc(N2CCCCS2(=O)=O)c1	8.15	4.98	7.3
Fc1cc(Cl)ccc1Nc1ccnc(Nc2ccc3cn[nH]c3c2)n1	12.7	10.7	5.1
CSc1cccc(Nc2nc3ccc(S(=O)(=O)NC(C)C(C)C)cc3n2[C@H](C)C(C)(C)C)c1 (stereo not given in full)	6.73	6.18	6.54
Cc1cc(Cc2ccc(S(=O)(=O)c3cc4c(cc3O)CCN(C)CC4)cc2)ccc1Cl	-0.06	2.07	0.31
Cn1nc(-c2ccccc2F)c2cc(C(=O)Nc3cccnc3)sc21	3.76	2.08	2.9
CC(C)CNCc1cccc(-c2cccc(CN(CCCN3CCN(C)CC3)C(=O)CCC3CCCC3)c2)c1	4.42	3.07	4.38
O=C(Cn1c(CCc2cccc(F)c2F)nc(=O)c2ccccc21)N(CCN1CCCCC1)Cc1ccc(-c2ccc(C(F)(F)F)cc2)cc1	6.02	4.32	4.32
CN1CCN(c2ccnc3ccc(NC(=O)N(C)c4ccc(Cl)c(Cl)c4)cc23)CC1	-0.11	0.31	1.72
Cc1cc(=NN=Cc2cccc(Cl)c2)c2ccc(F)cc2[nH]1	0.61	1.03	1.04
O=C(Nc1cccc(CN2CCCN(Cc3ccc(O)cc3)CC2)c1)c1cccc(F)c1	10.8	10.4	9.62
Nc1cnc(C#Cc2cc3ncnc(N(CCN4CCOCC4)c4ccc(OCc5cccc(F)c5)c(Cl)c4)c3s2)cn1	1.16	0.42	-3.58
COc1ccccc1NS(=O)(=O)c1cc(C(=O)Nc2ccc(N3CCOCC3)c(S(=O)(=O)Nc3ccccc3Cl)c2)ccc1Cl	3.2	2.83	0.88
N=C(N)NC(=O)Nc1cc(Br)c(Cl)c(Br)c1	-0.91	-1.3	-1.76
N#Cc1ccc(-c2ccc(C(=O)Nc3ccc4c(c3)CCN(C3CCC3)CC4)nc2)cn1	7.75	7.17	5.21
COc1cc2c(cc1S(=O)(=O)c1ccc(NC(=O)c3cccc(C(F)(F)F)c3)cc1)CCN(C)CC2	1.16	0.62	1.88
O=C(Nc1cccc(CN2CCCN(Cc3ccc(F)cc3)CC2)c1)c1ccc(Cl)c(Cl)c1	4.82	4.15	0.56
O=C(CNc1ccc(Cl)c(S(=O)(=O)N2CCCC2)c1)Nc1ccc(Br)cc1F	-2.34	1.47	1.03
CC1CCCCN1S(=O)(=O)c1ccc(NC(=O)c2cc(-c3ccccc3O)n[nH]2)cc1 (stereo not given)	1.2	1.81	-1.06
O=C(N[C@H]1CCN(Cc2ccc(OCCN3CCCC3)c3ccccc23)C1)c1ccc(Cl)c(Cl)c1	1.59	2.72	-2.78
Cc1cc(N)cc2nc(-c3ccc(N)cc3)[nH]c12	3.09	2.43	1.68
COc1ccccc1CNc1nc(Nc2ccccc2C)nc2ccccc12	38.4	54.5	14.4
CC(C(=O)Nc1ccc(Br)cc1Br)N1CCN(C(=O)c2ccco2)CC1 (stereo not given)	-0.66	1.36	1.86

Compound	inhibition [1] [%]	inhibition [2] [%]	inhibition [3] [%]
Cc1cc(N[C@@H](Cc2ccccc2)C(=O)NCc2cccs2)nc(NCCc2ccc(F)cc2)n1	8.62	8.93	4.14
Cc1nn(CCOC(=O)NC(NCC2COc3ccccc3O2)C(Cl)(Cl)Cl)cc1[N+](=O)[O-] (stereo not given)	0.33	-0.07	-1.73
CCNc1cc(C(=O)N[C@@H](Cc2ccccc2)[C@H](O)CNC2CCC(C(C)(C)C)CC2)cc(N2CCCC2=O)c1 (stereo not given in full)	0.78	1.1	-2.55
Cc1cccc2nc(-c3cccc(-c4cccc(NC(=O)NCc5cccc(F)c5)c4)c3)[nH]c12	4.66	6.34	5.41
COc1ccc(/C=C/C(=O)Nc2ccc(-c3ccncc3)cc2)cc1CCCN(C)C	6.87	5.55	6.94
COc1ccc(OC)c(-c2ccc(O)c(CNCC(C)c3ccccc3)c2)c1 (stereo not given)	-0.66	-0.62	-1.24
CNCCCn1c(N(C)C)nc2cc(-n3cnc4cc(-c5ccc(Cl)cc5)sc4c3=O)ccc21	3.3	3.48	3.76
Clc1ccc(Nc2nc(Nc3ccc(Cl)c(Cl)c3)nc(Sc3nc4ccccc4[nH]3)n2)cc1Cl	8.07	9.05	7.05
Cc1cc(-c2ccc3c(c2)CCN(CCC2CCC(NC(=O)/C=C/c4ccc(F)cc4)CC2)CC3)on1 (stereo not given)	4.44	2.66	4.41
CS(=O)(=O)Cc1ccc(Nc2ncc(Cl)c(Nc3cccnc3C(N)=O)n2)cc1	28.2	32.1	23
Cc1cc(C(=O)Nc2ccc(C)c(-c3nc(N(C(=O)c4ccc(F)c(C)c4)C4CCNCC4)nc4c3ccc(=O)n4-c3c(F)cccc3F)c2)ccc1F	1.66	0.07	0.59
COc1ccc2nccc(N/N=C/c3ccccc3[N+](=O)[O-])c2c1	2.92	4.3	0.03
Cc1cc(C(=O)Nc2ccc3c(c2)CCN3C2CCN(Cc3csc4ccccc34)C2)no1 (stereo not given)	0.87	-2.02	1.87
O=C(N[C@H]1CCN(CCc2ccc(O[C@H]3CCNC3)c(Cl)c2)C1)c1ccc(Cl)c(Cl)c1	1.64	1.22	3.35
Cc1ccc(C)c(NC(=O)NC2CCN(c3ccnc(Nc4ccc(F)cc4)n3)C2)c1 (stereo not given)	-2.45	-0.78	-1.79
O=C(Nc1ccc(S(=O)(=O)N2CCCCC2)cc1)c1cc(-c2cc(Cl)ccc2O)n[nH]1	6.03	6.9	4.71
Cc1ccc(Cc2c(N)nc3nc(N)nc(N)c3c2C)cc1	4.96	8.67	6.55
CN1CCN(c2cccc(Nc3nccc(NCC(O)c4ccccc4)n3)c2)CC1 (stereo not given)	1.83	1.6	0.06
CCOC(=O)C(C(=O)OCC)c1nc(C)ns1	-1.35	0.58	0.53
O=C(Nc1nc(-c2ccccn2)cc2ccccc12)c1cccc(Cl)c1	10.1	9.58	8.17
COc1cc2c(cc1C(F)(F)F)N(C(=O)Nc1cc(OC(F)(F)F)cc(-c3cccnc3)c1)CC2	-0.39	1.79	-0.44
O=C(NCc1cccc(C(F)(F)F)c1)C1CCCN(C(=O)c2ccc(O)c(-c3ccc(Cl)c(Cl)c3)c2)C1 (stereo not given)	3.46	2.95	3.95

Source: ChEMBL document CHEMBL3433997, “St. Jude Leishmania screening dataset” (2016)
